Inconclusive results are not listed. The source holds several records for some structures; these can differ, active in one and inactive in another. Activity calls are given as the source filed them. How the source made its calls, unless noted: active means hit-call score of the fitted dose curve at least 0.9, where 1 is the maximum; inconclusive means response in the unintended direction; inactive means score below 0.9.

Among the data in PubChem BioAssay (EPA / NIEHS) are AC50 and outcome values, retold here.

For test [1], the target named is human Dopamine Transporter (DAT), SLC6A3 (gene 6531) (UniProt Q01959). The test can be described thus: NVS_TR_hDAT: NovaScreen (NVS) Transporter Assay for human Dopamine Transporter (DAT) (AID 2283374).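 Further: activity means loss of bound radioligand signal relative to DMSO.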 The method in brief: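 Test chemicals were first screened in duplicate at 25 uM, with actives retested as concentration series. Displacement of a specific radioligand from cell-free human dopamine transporter was measured after 1 h by filtration and scintillation counting.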
Chain of human Dopamine Transporter (DAT), SLC6A3 (gene 6531) (Q01959 whole entry, looked up): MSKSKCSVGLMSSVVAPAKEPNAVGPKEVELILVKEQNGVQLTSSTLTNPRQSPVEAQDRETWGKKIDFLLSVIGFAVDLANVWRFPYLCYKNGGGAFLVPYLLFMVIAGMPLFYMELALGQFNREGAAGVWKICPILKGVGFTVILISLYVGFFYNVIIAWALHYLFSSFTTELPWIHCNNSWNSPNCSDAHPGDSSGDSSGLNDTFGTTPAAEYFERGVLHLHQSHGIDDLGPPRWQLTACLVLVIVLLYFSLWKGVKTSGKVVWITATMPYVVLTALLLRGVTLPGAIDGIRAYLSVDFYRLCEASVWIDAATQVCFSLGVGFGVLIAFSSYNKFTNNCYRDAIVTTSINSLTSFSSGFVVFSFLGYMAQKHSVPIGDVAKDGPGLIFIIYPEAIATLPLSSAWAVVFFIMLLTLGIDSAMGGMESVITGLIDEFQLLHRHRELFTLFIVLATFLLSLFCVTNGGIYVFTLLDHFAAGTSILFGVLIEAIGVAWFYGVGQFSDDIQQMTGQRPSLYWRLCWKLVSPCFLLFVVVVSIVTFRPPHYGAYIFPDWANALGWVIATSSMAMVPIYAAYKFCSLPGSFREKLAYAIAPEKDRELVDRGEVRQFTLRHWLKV

Test [2] has as its target Agonist Androgen Response Element (ARE), AR (gene 367) (UniProt P10275). Description: OT_AR_ARELUC_AG_1440: Odyssey Thera (OT) 24-hour CHO-K1 Luciferase Assay for Agonist Androgen Response Element (ARE) (AID 2283379). The method in brief: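 Agonist mode, 24 h exposure in CHO-K1 ARE-luciferase cells; values reflect luminescence induction over vehicle.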
Test [3] concerns the target Estrogen receptor beta (Homo sapiens) (UniProt Q92731). Description: OT_ER_ERbERb_1440: Odyssey Thera (OT) 24-hour HEK293T Protein-Complementation Assay for Estrogen Receptor-beta/-beta Homodimer (AID 2283380).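 Further: fluorescence gain from ER beta LBD homodimer complementation read by laser scanning cytometry; scored as signal increase over DMSO baseline for both agonists and antagonists.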 The method in brief: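 Fluorescence increase, nuclear for agonists or whole-cell for antagonists, relative to DMSO vehicle, quantified by laser scanning cytometer after fixation and Draq5 staining. Readout from 24 h treatment of HEK293T cells carrying complementation-paired ER beta LBD (aa 310-547).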

Test [4] has as its target Bile acid receptor (Homo sapiens) (UniProt Q96RI1). The test can be described thus: OT_FXR_FXRSRC1_0480: Odyssey Thera (OT) 8-hour HEK293T Protein-Complementation Assay for Farnesoid X receptor/SRC-1 Co-activator (AID 2283383). The method in brief:
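HEK293T cells expressing FXR and SRC-1 fused to reporter fragments were dosed with compound for 8 h; fluorescence from the reconstituted reporter marked co-activator recruitment. Gain of signal was fitted against the DMSO baseline.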

Test [5] shares this target. Description: OT_FXR_FXRSRC1_1440: Odyssey Thera (OT) 24-hour HEK293T Protein-Complementation Assay for Farnesoid X receptor/SRC-1 Co-activator (AID 2283384). The method in brief: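 HEK293T cells were dosed with compound and read 24 h later by fluorescence intensity from protein-fragment complementation reporting FXR/SRC-1 co-activator interaction. Gain of signal was fitted relative to DMSO negative control as baseline.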

Test [6] deals with Retinoic acid receptor RXR-alpha (Homo sapiens) (UniProt P19793). The test can be described thus: OT_NURR1_NURR1RXRa_0480: Odyssey Thera (OT) 8-hour HEK293T Protein Complementation Assay for Nurr1/retinoid X receptor (RXR) (AID 2283385). Put shortly: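 HEK293T cells expressing Nurr1 and RXRα fused to reporter fragments were dosed with compound for 8 hours. Complex formation was read as fluorescence intensity and analysed as gain of signal against DMSO as baseline.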
Chain of Retinoic acid receptor RXR-alpha (Homo sapiens) (P19793 whole entry, looked up, the tested form may be a part): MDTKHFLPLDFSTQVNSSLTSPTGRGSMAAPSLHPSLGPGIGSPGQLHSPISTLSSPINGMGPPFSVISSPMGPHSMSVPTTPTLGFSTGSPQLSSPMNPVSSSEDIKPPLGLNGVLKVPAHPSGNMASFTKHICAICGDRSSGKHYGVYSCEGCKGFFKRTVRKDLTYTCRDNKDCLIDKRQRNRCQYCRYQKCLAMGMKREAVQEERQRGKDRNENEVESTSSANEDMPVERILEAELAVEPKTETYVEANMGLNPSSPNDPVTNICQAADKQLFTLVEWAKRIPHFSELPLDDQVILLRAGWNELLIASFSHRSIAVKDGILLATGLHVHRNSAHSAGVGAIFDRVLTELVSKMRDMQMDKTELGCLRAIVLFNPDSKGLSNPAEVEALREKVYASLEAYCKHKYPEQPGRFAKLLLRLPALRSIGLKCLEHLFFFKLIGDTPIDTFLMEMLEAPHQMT

Test [7] has the same target. Description: OT_NURR1_NURR1RXRa_1440: Odyssey Thera (OT) 24-hour HEK293T Protein Complementation Assay for Nurr1/retinoid X receptor (RXR) (AID 2283386). Put shortly: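 HEK293T cells were dosed with compound and read 24 h later by fluorescence intensity in a protein-fragment complementation format, where Nurr1–RXRα interaction reconstitutes a split reporter. Activity was fitted as gain of signal relative to DMSO baseline.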

Test [8] concerns the target Peroxisome proliferator-activated receptor gamma (Homo sapiens) (UniProt P37231). Description: OT_PPARg_PPARgSRC1_0480: Odyssey Thera (OT) 8-hour Protein-Complementation Assay for Peroxisome Proliferator-activated Receptor Gamma / SRC-1 Co-activator (AID 2283387). Put shortly: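 Split-YFP (IFP1/IFP2) PPARg/SRC-1 reporter, HEK293T, 37 °C, 5% CO2; 8 h compound; formaldehyde fix + Draq5; high-content imaging, N/C ratio, ≥350 cells/image, positive direction vs DMSO.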

Test [9] shares this target. Description: OT_PPARg_PPARgSRC1_1440: Odyssey Thera (OT) 24-hour Protein-Complementation Assay for Peroxisome Proliferator-activated Receptor Gamma/ SRC-1 Co-activator (AID 2283388). Put shortly: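 HEK293T cells transiently transfected with PPARg and SRC-1 fused via (Gly4Ser)2 linker to split Venus YFP fragments (IFP1/IFP2) were dosed 24 h; fixed, Draq5-stained, imaged at 488/635 nm; nuclear/cytoplasmic fluorescence ratio scored versus DMSO baseline, gain-of-signal.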

Test [10] has as its system rat Norepinephrine Transporter (NET), gene 83511. The test can be described thus: NVS_TR_rNET: NovaScreen (NVS) Transporter Assay for rat Norepinephrine Transporter (NET) (AID 2283373). Put shortly:
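Rat forebrain membranes; radioligand binding measured by filter-based scintillation counting 1 hour after dosing. Loss of specific binding versus DMSO baseline scored; primary screen in duplicate at 25 uM, actives followed up in concentration series.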

The target in test [11] is Norway rat Vesicular Monoamine Transporter (VMAT2), neurotransmitter transporter, Slc18a2 (gene 25549) (UniProt Q01827). The test can be described thus: NVS_TR_rVMAT2: NovaScreen (NVS) Transporter Assay for Norway rat Vesicular Monoamine Transporter (VMAT2), neurotransmitter transporter (AID 2283376).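 Further: actives lower the bound radioligand signal below the DMSO level.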 Put shortly:
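Tissue: rat forebrain extract. Format: competitive radioligand binding, cell-free. Timepoint: 1 h. Readout: filter radiodetection/scintillation. Screen: 25 uM in duplicate, then concentration series for actives. Baseline: DMSO.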

The target of test [12] is human Norepinephrine Transporter (NET), SLC6A2 (gene 6530) (UniProt P23975). Description: NVS_TR_hNET: NovaScreen (NVS) Transporter Assay for human Norepinephrine Transporter (NET) (AID 2283377).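 Further: cell-free membrane protein extracted from CHO cells expressing human NET; displacement of radioligand from human NET seen as loss of scintillation signal.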 The method in brief:
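Scintillation counts of filter-retained radioligand served as the readout, taken 1 h post-dosing in a cell-free CHO-derived system. Test chemicals ran first at 25 uM in duplicate; confirmed hits were retested across concentrations.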

Test [13] addresses Estrogen receptor (Homo sapiens) (UniProt P03372). Description: OT_ERa_GFPERaERE_0480: Odyssey Thera (OT) 8-hour HeLa Transcription Induction Assay for Estrogen Receptor (AID 2283381; active means hit-call score of the fitted dose curve at least 0.9, where 1 is the maximum; inactive means score below 0.9). The method in brief:
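HeLa cells dosed with compound and imaged by fluorescence microscopy at 8 h; GFP induction from an ERE reporter quantified by high-content image analysis and fitted as gain of signal against DMSO baseline.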

Test [14] has the same target. Description: OT_ERa_GFPERaERE_0120: Odyssey Thera (OT) 2-hour HeLa Transcription Induction Assay for Estrogen Receptor (AID 2283382). The method in brief:
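HeLa cells were dosed with test chemical and read 2 hours later for GFP-ERα/ERE-linked fluorescent protein induction by fluorescence microscopy. Gain-of-signal was fitted relative to DMSO baseline, quantified by high content image analysis.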

Test [15] is described as follows: CEETOX_H295R_11DCORT: CeeTox H295R High-throughput Steroidogenesis Assay for 11-Deoxycortisol (11DCORT) (AID 2283432; active means hit-call score of the fitted dose curve at least 0.9, where 1 is the maximum; inactive means score below 0.9). The note with it: actives raise or lower the signal. The method in brief: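 Steroidogenesis in human H295R cells: 48 h chemical exposure after forskolin priming, 11-deoxycortisol measured by LC-MS/MS.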
Test [16] is described as follows: CEETOX_H295R_OHPREG: CeeTox H295R High-throughput Steroidogenesis Assay for OH-Pregnenolone (OHPREG) (AID 2283434; active means hit-call score of the fitted dose curve at least 0.9, where 1 is the maximum; inactive means score below 0.9). The note with it: actives raise or lower the signal. Put shortly:
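Hormone levels in spent medium were measured by tandem mass spectrometry following liquid-liquid extraction. Cells (H295R) had been forskolin-stimulated (10 uM, 48 h) before a 48 h chemical exposure at 0.1% DMSO, with activity fitted in both directions against DMSO.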

Test [17] is described as follows: CEETOX_H295R_OHPROG: CeeTox H295R High-throughput Steroidogenesis Assay for OH-Progesterone (OHPROG) (AID 2283435; active means hit-call score of the fitted dose curve at least 0.9, where 1 is the maximum; inactive means score below 0.9). The note with it: actives raise or lower the signal. Put shortly: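 H295R human adrenal cells were prestimulated 48 h with 10 uM forskolin, then exposed 48 h to test chemical (0.1% DMSO final). 17alpha-hydroxyprogesterone in medium was measured by HPLC-MS/MS after MTBE extraction; bidirectional fitting vs DMSO.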

A short description of test [18]: CEETOX_H295R_CORTIC: CeeTox H295R High-throughput Steroidogenesis Assay for Corticosterone (CORTIC) (AID 2283437; active means hit-call score of the fitted dose curve at least 0.9, where 1 is the maximum; inactive means score below 0.9;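 further: corticosterone secreted into medium quantified by mass spectrometry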). The note with it: actives raise or lower the signal. The method in brief:
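Corticosterone secreted into medium is measured by reverse-phase HPLC with tandem MS following liquid-liquid extraction. Cells are forskolin-stimulated (10 uM, 48 h) before 48 h test exposure; activity fitted in both directions against DMSO.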

Test [19] concerns the target rat Serotonin Transporter (SERT), Slc6a4 (gene 25553) (UniProt P31652). Description: NVS_TR_rSERT: NovaScreen (NVS) Transporter Assay for rat Serotonin Transporter (SERT) (AID 2283375). Put shortly:
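Rat forebrain membranes were incubated with test chemical for 1 hour; radioligand binding to SERT was measured by filter-based scintillation counting. Primary screen ran in duplicate at 25 uM, with actives followed up in concentration series; DMSO served as negative control.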

A short description of test [20]: CEETOX_H295R_ANDR: CeeTox H295R High-throughput Steroidogenesis Assay for Androstenedione (ANDR) (AID 2283436; active means hit-call score of the fitted dose curve at least 0.9, where 1 is the maximum; inactive means score below 0.9). The note with it: actives raise or lower the signal. The method in brief: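 Read-out is androstenedione secreted into medium, measured by tandem mass spectrometry after liquid-liquid extraction. Cells were H295R, dosed for 48 h per modified OECD 456; activity fitted in both directions relative to DMSO.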

Chain of Estrogen receptor beta (Homo sapiens) (Q92731 whole entry, looked up, the tested form may be a part): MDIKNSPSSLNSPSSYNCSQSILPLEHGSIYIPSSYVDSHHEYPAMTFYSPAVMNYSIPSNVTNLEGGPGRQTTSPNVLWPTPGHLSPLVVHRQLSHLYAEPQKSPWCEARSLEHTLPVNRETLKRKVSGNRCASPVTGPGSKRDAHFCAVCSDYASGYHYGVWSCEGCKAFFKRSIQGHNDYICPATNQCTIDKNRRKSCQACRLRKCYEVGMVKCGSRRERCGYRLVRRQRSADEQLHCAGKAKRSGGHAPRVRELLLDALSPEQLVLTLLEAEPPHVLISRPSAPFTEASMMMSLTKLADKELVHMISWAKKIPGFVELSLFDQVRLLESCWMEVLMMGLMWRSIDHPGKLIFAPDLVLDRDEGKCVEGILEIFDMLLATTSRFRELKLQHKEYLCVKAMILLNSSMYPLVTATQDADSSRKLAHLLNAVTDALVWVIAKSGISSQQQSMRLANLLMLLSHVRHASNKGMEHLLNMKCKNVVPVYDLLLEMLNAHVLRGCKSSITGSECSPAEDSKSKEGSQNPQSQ
Chain of Peroxisome proliferator-activated receptor gamma (Homo sapiens) (P37231 whole entry, looked up): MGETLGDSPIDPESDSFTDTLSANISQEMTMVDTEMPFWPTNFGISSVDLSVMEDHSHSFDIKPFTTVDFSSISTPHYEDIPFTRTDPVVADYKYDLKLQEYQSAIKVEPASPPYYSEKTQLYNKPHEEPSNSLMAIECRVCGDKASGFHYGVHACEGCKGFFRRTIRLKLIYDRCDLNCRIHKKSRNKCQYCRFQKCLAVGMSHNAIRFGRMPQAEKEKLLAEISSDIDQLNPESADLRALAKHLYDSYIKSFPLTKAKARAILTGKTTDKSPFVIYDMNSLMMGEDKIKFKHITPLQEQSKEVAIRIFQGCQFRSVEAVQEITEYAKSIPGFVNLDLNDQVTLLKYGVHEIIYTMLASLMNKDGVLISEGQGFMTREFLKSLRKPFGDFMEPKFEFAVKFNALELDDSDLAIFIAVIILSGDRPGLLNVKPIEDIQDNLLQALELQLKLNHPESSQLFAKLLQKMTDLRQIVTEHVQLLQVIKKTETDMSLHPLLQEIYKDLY
Chain of Estrogen receptor (Homo sapiens) (P03372 whole entry, looked up): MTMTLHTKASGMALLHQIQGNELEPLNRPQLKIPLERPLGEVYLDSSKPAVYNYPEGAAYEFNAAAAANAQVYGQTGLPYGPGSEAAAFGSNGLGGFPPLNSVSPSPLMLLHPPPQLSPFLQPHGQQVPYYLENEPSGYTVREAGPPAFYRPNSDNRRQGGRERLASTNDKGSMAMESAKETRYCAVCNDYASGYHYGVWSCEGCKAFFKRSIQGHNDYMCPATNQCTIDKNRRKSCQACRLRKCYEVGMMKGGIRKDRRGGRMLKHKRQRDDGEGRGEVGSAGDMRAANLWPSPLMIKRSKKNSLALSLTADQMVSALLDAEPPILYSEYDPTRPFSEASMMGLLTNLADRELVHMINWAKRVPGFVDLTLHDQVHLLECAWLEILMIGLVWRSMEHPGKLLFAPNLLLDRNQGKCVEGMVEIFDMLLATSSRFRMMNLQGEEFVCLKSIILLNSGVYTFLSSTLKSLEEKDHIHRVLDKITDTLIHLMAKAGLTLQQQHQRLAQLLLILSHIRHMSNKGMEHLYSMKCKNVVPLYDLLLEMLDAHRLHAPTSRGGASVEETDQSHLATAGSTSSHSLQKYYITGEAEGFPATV
Chain of Bile acid receptor (Homo sapiens) (Q96RI1 whole entry, looked up, the tested form may be a part): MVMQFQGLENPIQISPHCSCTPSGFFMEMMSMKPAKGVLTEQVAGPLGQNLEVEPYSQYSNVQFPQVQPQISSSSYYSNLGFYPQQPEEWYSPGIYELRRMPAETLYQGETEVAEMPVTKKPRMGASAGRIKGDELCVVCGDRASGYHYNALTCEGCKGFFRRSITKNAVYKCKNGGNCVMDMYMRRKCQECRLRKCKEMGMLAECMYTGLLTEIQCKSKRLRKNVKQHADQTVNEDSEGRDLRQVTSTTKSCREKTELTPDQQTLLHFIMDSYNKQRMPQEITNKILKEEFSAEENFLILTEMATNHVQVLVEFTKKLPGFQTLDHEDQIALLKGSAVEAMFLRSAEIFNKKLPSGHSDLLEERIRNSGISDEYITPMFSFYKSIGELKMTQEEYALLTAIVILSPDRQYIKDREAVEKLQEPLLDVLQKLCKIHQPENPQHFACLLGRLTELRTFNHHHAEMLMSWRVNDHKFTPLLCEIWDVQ
Chain of Agonist Androgen Response Element (ARE), AR (gene 367) (P10275 whole entry, looked up, the tested form may be a part): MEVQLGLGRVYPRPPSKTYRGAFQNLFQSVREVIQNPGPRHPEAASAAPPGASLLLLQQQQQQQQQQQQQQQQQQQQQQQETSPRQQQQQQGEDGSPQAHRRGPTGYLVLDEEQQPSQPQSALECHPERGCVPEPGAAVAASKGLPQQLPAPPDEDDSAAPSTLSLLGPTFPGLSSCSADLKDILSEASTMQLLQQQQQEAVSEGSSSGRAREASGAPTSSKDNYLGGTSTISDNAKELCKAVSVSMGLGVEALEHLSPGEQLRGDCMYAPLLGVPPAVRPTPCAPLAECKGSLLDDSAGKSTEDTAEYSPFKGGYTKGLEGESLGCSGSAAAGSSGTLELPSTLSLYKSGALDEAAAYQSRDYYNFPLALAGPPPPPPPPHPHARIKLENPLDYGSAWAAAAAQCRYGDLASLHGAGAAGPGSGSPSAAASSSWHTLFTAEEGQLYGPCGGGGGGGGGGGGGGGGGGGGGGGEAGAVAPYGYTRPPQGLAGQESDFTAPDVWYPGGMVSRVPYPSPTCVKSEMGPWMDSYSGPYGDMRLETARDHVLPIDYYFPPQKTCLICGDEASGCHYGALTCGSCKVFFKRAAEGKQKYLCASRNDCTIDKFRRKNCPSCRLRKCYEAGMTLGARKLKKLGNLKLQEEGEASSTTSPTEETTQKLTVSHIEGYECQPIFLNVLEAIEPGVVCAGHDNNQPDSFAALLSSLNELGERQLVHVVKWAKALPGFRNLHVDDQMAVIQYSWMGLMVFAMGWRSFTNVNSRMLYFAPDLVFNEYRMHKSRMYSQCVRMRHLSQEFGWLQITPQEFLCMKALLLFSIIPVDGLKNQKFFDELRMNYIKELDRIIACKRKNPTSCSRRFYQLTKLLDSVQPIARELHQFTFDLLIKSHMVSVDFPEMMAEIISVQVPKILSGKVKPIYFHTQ
Chain of rat Serotonin Transporter (SERT), Slc6a4 (gene 25553) (P31652 whole entry, looked up): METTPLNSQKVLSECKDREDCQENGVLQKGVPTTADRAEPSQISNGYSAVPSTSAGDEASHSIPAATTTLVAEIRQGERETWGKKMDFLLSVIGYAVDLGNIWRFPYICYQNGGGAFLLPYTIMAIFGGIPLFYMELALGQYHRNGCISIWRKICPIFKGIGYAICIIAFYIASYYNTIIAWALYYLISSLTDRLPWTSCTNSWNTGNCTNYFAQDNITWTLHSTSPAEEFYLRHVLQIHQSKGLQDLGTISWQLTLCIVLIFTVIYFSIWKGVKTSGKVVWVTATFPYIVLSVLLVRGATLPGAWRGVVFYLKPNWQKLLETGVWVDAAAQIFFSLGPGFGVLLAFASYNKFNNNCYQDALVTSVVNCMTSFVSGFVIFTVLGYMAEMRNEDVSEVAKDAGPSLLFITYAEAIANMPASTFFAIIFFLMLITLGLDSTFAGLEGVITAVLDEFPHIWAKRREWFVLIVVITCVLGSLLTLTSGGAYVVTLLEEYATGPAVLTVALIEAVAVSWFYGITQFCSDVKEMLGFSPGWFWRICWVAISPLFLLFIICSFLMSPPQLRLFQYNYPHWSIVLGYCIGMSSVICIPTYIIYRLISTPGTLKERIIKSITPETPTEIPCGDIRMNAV

Usually AC50 stands for the midpoint of the concentration-response curve, whichever way the signal moves. For `CCCCOC(=O)c1ccccc1C(=O)O`, the AC50 in test [1] was 8.41 µM (active). Besides, the compound was called inactive in test [2], in test [3], in test [4], in test [5], in test [6] and in [7]. Further, the compound was classed as inactive in [8] and in [9].
In the case of `C[N+]1(C)CCCCC1`, the call in [2], in test [3], in test [6], in test [7], in test [8] and in test [9] was inactive.
In the case of `CCCCSP(=O)(SCCCC)SCCCC`, the outcome in test [3], in test [5], in [6], in [7], in test [8] and in test [9] was inactive. Moreover, the figures for the AC50 in test [4] and in test [6] were 36.9 µM (active) and 68.9 µM (active), respectively.
As for `Cc1cc(C2CC2)nc(Nc2ccccc2)n1`, the AC50 was 5.69 µM (active) in test [10], 3.82 µM (active) in test [12], 50 µM (active) in test [3] and 20.4 µM (active) in [4]. Also, the compound was classed as inactive in test [11], in [13], in test [14], in test [5], in [6] and in [7]. Moreover, the outcome in test [8] and in test [9] was inactive.
`CC(C)[C@H](C(=O)O[C@H](C#N)c1cccc(Oc2ccccc2)c1)c1ccc(Cl)cc1`: in test [1], the AC50 is 16.2 µM (active). The call in test [3], in [7], in test [8] and in test [9] was inactive.
As for `FC(F)C(F)(F)OCC(Cn1cncn1)c1ccc(Cl)cc1Cl` (centres undefined), the AC50 in [1] is 7.59 µM (active). Also, the call in [3], in [4], in [8], in test [9], in [15] and in test [16] was inactive. Besides, the compound was classed as inactive in test [17] and in [18].
`COP(=O)(OC)SCn1c(=O)oc2cc(Cl)cnc21`: the compound was called inactive in test [2], in test [13], in test [14], in test [6], in [8] and in test [9].
In the case of `COc1ccc(C(=CC(=O)N2CCOCC2)c2ccc(Cl)cc2)cc1OC`, the result in test [19], in test [3], in test [6], in test [7], in test [8] and in [9] was inactive. For the same compound, the compound was classed as inactive in [15], in test [16], in test [17], in test [20] and in test [18]. Further, the values for the AC50 in test [4] and in test [5] were 31.5 µM (active) and 76.3 µM (active), respectively.
For the compound `CCc1cccc(CC)c1N(COC)C(=O)CCl`, the compound was called inactive in [3], in [13], in [14], in [4], in test [5] and in test [6]. Further, the call in test [8] and in [9] was inactive. Further, in [7], the AC50 is 0.714 µM (active).
For `C#CCC1=C(C)C(OC(=O)C2C(C=C(C)C)C2(C)C)CC1=O` (centres undefined), the AC50 in test [1] is 12 µM (active); in test [4], 33 µM (active); in test [5], 49.8 µM (active); in [6], 66.7 µM (active); in test [7], 79.6 µM (active). For the same compound, the call in test [3], in test [6], in test [7], in test [8], in [9] and in test [16] was inactive. In addition, in [17], the compound was classed as inactive.
